# Assay results taken from PubChem BioAssay.
# Where “and” joins values, the source holds several entries; their conditions need not be identical. Equal entries are not always repeated. Calls of active or inactive are those of the source.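 How the source made its calls, unless noted: active means inhibition at or above 50% relative to wild type and mutant plate controls; inactive means inhibition below 50%.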
# Tests used:
# [1] = inhibitors of TNFa-induced NFkB p65 translocation, primary screen, imaging, HUVEC, MLSMR starter and 10KST1 sets (AID 438;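 active means inhibition above 20% together with a positive visual image hit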;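 further: compound added about 3h40 before a 20 min TNFalpha stimulation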;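 on inhibition: signal is the nuclear over cytoplasmic p65 intensity ratio per well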); conditions: HUVEC TNFa-induced p65 nuclear translocation; cell count: measured here: nuclei count (cytotoxicity indicator), at 2.08 µM; inhibition: at 2 µM, stronger effect = higher value, 0% TNFa-plus-vehicle, 100% no-TNFa wells
# [2] = inhibitors of mutant huntingtin aggregation, primary screen, imaging, exon1htt(103Q)mCFP cells, high-content imaging (AID 483;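 active means visual image review flags a hit and inhibition of aggregation exceeds 20%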;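 further: compound exposure lasted 3 days before fixation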;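 on nuclei count: percent of the per-plate median nuclei count of sample wells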); conditions: exon1htt(103Q)mCFP cell line, aggregate imaging, at 2 µM; inhibition of aggregation: stronger effect = higher value; nuclei count: measured here: cell count, toxicity
# [3] = inhibitors of E-selectin induction by TNFa, primary screen, imaging, HUVEC, immunofluorescence, MLSMR starter and 10KST1 sets (AID 487;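 active means visually confirmed hit in the image check and inhibition above 20%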;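 on inhibition: signal is fraction of cell area covered by stained E-selectin grains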;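 on nuclei count: 100% = median nuclei count of all wells on the same plate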); conditions: HUVEC TNFalpha-induced E-selectin immunofluorescence imaging, at 2 µM; inhibition: stronger effect = higher value; nuclei count: measured here: cell number, toxicity
# [4] = DUSP6 inhibitors restoring Erk phosphorylation by chemical complementation, primary imaging in DUSP6-transfected HeLa (AID 609;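 active means compounds giving at least 50% inhibition in the cell-based MKP-3 phosphatase rescue imaging test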;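 on inhibition: phospho-Erk level distribution per well compared with pooled transfected vehicle control wells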); conditions: HeLa MKP-3 transfected, phospho-Erk imaging KS statistic, at 10 µM, cells stimulated with TPA for 15 min
# [5] = molecular target: Dual specificity protein phosphatase 6 (Homo sapiens) (UniProt Q16828); assay: as above; conditions: HeLa MKP-3 transfected, phospho-Erk imaging KS statistic; at 10 µM; stronger effect = higher value; cells stimulated with TPA for 15 min
# Dual specificity protein phosphatase 6 (Homo sapiens), sequence (Q16828 whole entry, looked up): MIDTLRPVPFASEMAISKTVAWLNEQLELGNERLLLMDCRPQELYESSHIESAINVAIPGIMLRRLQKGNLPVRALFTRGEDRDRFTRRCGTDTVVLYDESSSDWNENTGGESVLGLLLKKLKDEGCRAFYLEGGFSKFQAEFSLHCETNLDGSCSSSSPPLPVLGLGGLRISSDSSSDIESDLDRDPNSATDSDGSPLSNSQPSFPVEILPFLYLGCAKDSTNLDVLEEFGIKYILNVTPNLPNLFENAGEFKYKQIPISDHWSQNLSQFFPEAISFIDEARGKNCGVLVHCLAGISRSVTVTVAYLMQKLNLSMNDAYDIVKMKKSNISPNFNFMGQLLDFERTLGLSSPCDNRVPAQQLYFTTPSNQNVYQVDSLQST
# [6] = molecular target: Voltage-gated potassium channel subunit beta-2 (Rattus norvegicus) (UniProt P62483); assay: KvBeta enzyme negative modulators, primary screen, biochemical, NADPH fluorescence (AID 622;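 active means fluorescence slope higher than the sample average by over 3 SD, cut at about -0.22 in these data, passing the limit was not always enough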;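 further: slope of raw intensity against log time taken from 70 to 1610 s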); conditions: recombinant KvBeta, 4-cyanobenzaldehyde reduction, at 10 µM, stronger effect = higher value
# Voltage-gated potassium channel subunit beta-2 (Rattus norvegicus), sequence (P62483 whole entry, looked up): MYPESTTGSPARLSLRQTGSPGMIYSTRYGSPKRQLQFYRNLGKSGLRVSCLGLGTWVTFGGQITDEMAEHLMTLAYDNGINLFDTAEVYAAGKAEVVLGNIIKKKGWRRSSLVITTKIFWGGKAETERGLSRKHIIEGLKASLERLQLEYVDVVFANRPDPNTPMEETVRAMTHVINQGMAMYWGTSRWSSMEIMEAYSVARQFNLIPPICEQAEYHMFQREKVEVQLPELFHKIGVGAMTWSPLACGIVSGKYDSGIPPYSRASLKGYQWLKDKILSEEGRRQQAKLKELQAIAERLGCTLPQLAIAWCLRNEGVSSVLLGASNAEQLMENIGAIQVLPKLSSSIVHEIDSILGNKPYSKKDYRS
# [7] = molecular target: Voltage-gated potassium channel subunit beta-2 (Rattus norvegicus) (UniProt P62483); assay: KvBeta positive modulators, primary screen, biochemical, NADPH fluorescence (AID 623;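 active means NADPH fluorescence slope more negative than the mean of all samples by about 3 SD, 99.7% confidence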;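 further: fluorescence intensity change per second fitted from 20 to 320 s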); conditions: Recombinant KvBeta, NADPH fluorescence decrease slope, 10 min; at 10 µM; stronger effect = lower value
# [8] = molecular target: Alpha-2C adrenergic receptor (Homo sapiens) (UniProt P18825); assay: modulators of alpha2C/GIRK thallium flux, primary screen, cell-based, HEK293 alpha2C/GIRK1/2 (AID 624;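 active means fluorescence slope after compound addition differing from the mean of all screened samples at 99.7% confidence, in either direction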;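 further: slope of fluorescence ratio to pre-addition baseline per second over 15 to 24 s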); conditions: thallium flux BTC fluorescence, at 10 µM, actives lie on both sides
# Alpha-2C adrenergic receptor (Homo sapiens), sequence (P18825 whole entry, looked up): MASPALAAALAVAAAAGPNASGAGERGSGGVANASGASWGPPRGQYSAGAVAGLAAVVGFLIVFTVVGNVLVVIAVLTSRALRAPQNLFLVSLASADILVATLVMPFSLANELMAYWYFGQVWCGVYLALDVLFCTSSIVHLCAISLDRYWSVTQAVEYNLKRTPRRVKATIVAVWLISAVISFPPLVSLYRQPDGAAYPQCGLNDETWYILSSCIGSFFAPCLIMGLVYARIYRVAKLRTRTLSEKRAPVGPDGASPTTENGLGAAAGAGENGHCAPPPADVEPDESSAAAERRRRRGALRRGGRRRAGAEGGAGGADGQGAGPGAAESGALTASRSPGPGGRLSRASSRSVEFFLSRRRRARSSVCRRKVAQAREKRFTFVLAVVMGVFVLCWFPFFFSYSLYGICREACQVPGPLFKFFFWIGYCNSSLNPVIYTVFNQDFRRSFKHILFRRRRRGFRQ
# [9] = inhibitors of larval lipid processing in zebrafish, primary screen, whole organism, PED6 fluorescence, gall bladder and intestine (AID 686;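 active means a full or partial loss of lipid-probe fluorescence in the fish gall bladder, intestine or both, judged by eye; inactive means no fluorescence loss, or compound toxic to the fish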;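 further: larvae 5 to 7 days old with five fish per well; signal comes from phospholipase A2 cleavage of quenched PED6 carried via bile; overnight exposure to compound and PED6 before scoring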); conditions: Zebrafish larvae PED6 lipid processing, fluorescence scoring; screened at 20 µM (by protocol)
# [10] = inhibitors of Chlamydomonas gravitaxis, primary screen, whole organism, Chlamydomonas reinhardtii, WT vs cilia-less mutant, absorbance, 96-well (AID 463189); conditions: OD600 absorbance, 2 days, at 10 µM, stronger effect = higher value;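 further: 0% = wild type cc124 cells in DMSO and 100% = ciliumless bld1 mutant cells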
# [11] = inhibitors of Sendai virus-induced IRF3 signaling, primary screen, TLR/RLR signaling modifier project, cell-based, Sendai virus stimulus, luciferase, 10K MLSCN set (AID 602276;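 active means inhibition at or above 50% at 10 µM; inactive means inhibition below 50%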;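 further: firefly luciferase from ISG56 promoter only with Renilla not read in this screen; 0% = Sendai virus plus DMSO and 100% = medium plus DMSO without virus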); conditions: HEK293 RL24 IRF3 luciferase reporter, at 10 µM, stronger effect = higher value
# [12] = inhibitors of poly I:C-induced TLR3 signaling, primary screen, cell-based, poly I:C stimulus, luciferase, 10K MLSCN set (AID 602277;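 active means inhibition of the reporter signal at or above 50%; inactive means inhibition below 50%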); conditions: HEK293-TLR3 RL24 IRF3 luciferase reporter, at 10 µM, stronger effect = higher value
# [13] = molecular target: Muscarinic acetylcholine receptor M4 (Homo sapiens) (UniProt P08173); assay: compounds altering M4/GIRK thallium flux, either direction, primary screen, M4 allosteric agonist project, cell-based, HEK293 M4/GIRK, BTC-AM (AID 625;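 active means fluorescence slope after compound addition differing from the mean of all tested samples at 99.7% confidence, mostly higher but some lower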;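 further: thallium influx through GIRK channels coupled to M4 in HEK293 cells with BTC-AM dye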); conditions: at 10 µM, actives lie on both sides
# Muscarinic acetylcholine receptor M4 (Homo sapiens), sequence (P08173 whole entry, looked up): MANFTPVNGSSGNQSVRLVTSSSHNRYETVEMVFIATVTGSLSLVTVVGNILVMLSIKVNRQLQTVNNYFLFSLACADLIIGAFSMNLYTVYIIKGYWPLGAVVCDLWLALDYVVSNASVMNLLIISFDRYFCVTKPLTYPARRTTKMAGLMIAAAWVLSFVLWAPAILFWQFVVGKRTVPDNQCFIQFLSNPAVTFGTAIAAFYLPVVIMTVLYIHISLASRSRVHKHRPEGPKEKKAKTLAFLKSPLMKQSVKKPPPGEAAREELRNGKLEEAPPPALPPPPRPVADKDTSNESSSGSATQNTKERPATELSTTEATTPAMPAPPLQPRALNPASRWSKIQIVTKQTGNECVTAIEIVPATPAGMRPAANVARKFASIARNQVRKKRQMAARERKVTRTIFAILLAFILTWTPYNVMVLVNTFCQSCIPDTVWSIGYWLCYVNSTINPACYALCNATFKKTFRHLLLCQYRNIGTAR
# [14] = measured here: cell density z-score
# [15] = measured here: nuclear c-Myc green intensity z-score
# [16] = measured here: nuclear pErk red intensity z-score, stronger effect = higher value
SMILES,cell count [1],inhibition [1],inhibition of aggregation [2],nuclei count [2] [%],inhibition [3],nuclei count [3] [%],"z-score [4, 14]","z-score [4, 15]","z-score [4, 16]",inhibition [5],fluorescence slope [6],NADPH fluorescence slope [7],slope [8],outcome [9],inhibition [10],inhibition [11],inhibition [12],fluorescence slope [13]
CC1=C(/C=C/C(C)=C/C=C/C(C)=C/C(=O)O)C(C)(C)CCC1,678,3.5% (inactive),-22.6% (inactive),97.6,-69% (inactive),121,-0.898,1.94,-1.68,19% (inactive),-0.448 (inactive),-4.4e-05 (inactive),0.00401 (inactive),inactive,8.28% (inactive) and -12% (inactive),-11.8% (inactive),-27.2% (inactive),
CCCCCCCCCCCCCCCC(O)C(N)CO (stereo not given),586,0.2% (inactive),-17.4% (inactive),104,-75.6% (inactive),122,0.584,2.76,2.96,25.1% (inactive),-0.485 (inactive),-6.4e-05 (inactive),0.00528 (inactive),inactive; toxic,61% (active),18.8% (inactive),4.1% (inactive),
CNCCCC1c2ccccc2C=Cc2ccccc21,583,-3.3% (inactive),10.3% (inactive),79.5,-90.5% (inactive),120,0.8,0.418,3.14,-11.9% (inactive),-0.496 (inactive),-5.9e-05 (inactive),0.00425 (inactive),inactive,7.66% (inactive) and 11.9% (inactive),18.5% (inactive),41.3% (inactive),
Cc1cc(C)c(C#N)c(SCc2[nH]nc3c2C(c2ccccc2)C(C#N)=C(N)O3)n1 (stereo not given),633,-7.7% (inactive),5.8% (inactive),104,-6.9% (inactive),114,0.152,-0.343,0.203,-7.28% (inactive),-0.571 (inactive),2.5e-06 (inactive),0.00484 (inactive),inactive,31.6% (inactive),12.1% (inactive),20.3% (inactive),
Cc1oc2cc(O)ccc2c(=O)c1-c1cnn(-c2ccccc2)c1,454,-6.5% (inactive),-9% (inactive),102,-212% (inactive),120,-0.098,-0.0689,0.86,-9.91% (inactive),-0.486 (inactive),1.2e-05 (inactive),0.00452 (inactive),inactive,9.82% (inactive),7.89% (inactive),0.114% (inactive),
CC(=O)O[C@H]1C[C@@H]2CC[C@@H]3[C@H](CC[C@@]4(C)[C@H]3C[C@H]([N+]3(C)CCCCC3)[C@@H]4OC(C)=O)[C@@]2(C)C[C@@H]1[N+]1(C)CCCCC1,612,0.4% (inactive),-15.2% (inactive),115,-24.6% (inactive),114,-0.612,0.0914,0.638,7.39% (inactive),-0.45 (inactive),2.4e-05 (inactive),0.00404 (inactive),inactive,0.263% (inactive) and 18.9% (inactive),21.9% (inactive),31.6% (inactive),
CC(NCCC(c1ccccc1)c1ccccc1)c1ccccc1 (stereo not given),619,-0.2% (inactive),22.8% (inactive),104,-24.4% (inactive),113,1.32,-0.571,-1.03,13.3% (inactive),-0.492 (inactive),-8.5e-06 (inactive),0.00284 (inactive),inactive,59.1% (active),28.7% (inactive),22.8% (inactive),
COC(=O)c1ccc(C2NC(C(=O)O)CS2)cc1 (stereo not given),652,-14.6% (inactive),3.9% (inactive),107,-8.7% (inactive),139,-0.228,-1.99,-1.57,-9.66% (inactive),-0.4 (inactive),-2.2e-05 (inactive),0.00581 (inactive),inactive,5.15% (inactive),14.2% (inactive),18.9% (inactive),
Cc1ccccc1C(OCCN(C)C)c1ccccc1 (stereo not given),644,-4.5% (inactive),-3% (inactive),89,-41.9% (inactive),103,-0.367,-1.7,0.158,-0.828% (inactive),-0.48 (inactive),-2.2e-05 (inactive),0.00302 (inactive),inactive,24.9% (inactive) and 29.3% (inactive),22.3% (inactive),42.3% (inactive),
CN(C)/C=C1\N=C(c2ccc(Cl)cc2Cl)OC1=O,698,-4.8% (inactive),8.1% (inactive),71.7,-31.3% (inactive),120,-1.76,2.52,-0.794,13.2% (inactive),-0.335 (inactive),-4e-05 (inactive),,inactive,40.7% (inactive),-61.9% (inactive),-177% (inactive),0.00537 (inactive)
